# The full data set covers some 8,800 targets. This sample favours those with a hit. About 0.5% of all pairs of compound and target were hits. A number with no mark means an inactive call.
# Columns and labels:
# Experiment in all cases: log2 fold change, soluble protein after heating vs DMSO (PISA); higher = thermal stabilisation; K562 lysate, 10 uM; active = over 0.2 and 3.5 SD of the protein, either way, in both replicates (recomputed)
# [1] = compound: CN1CC[C@H](c2c(O)cc(O)c3c(=O)cc(-c4ccccc4Cl)oc23)[C@H](O)C1 [alvocidib]
# How it was run: (§1)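 K562 pellets were dounce-homogenised in PBS pH 7.4 with 1 mM MgCl2, and the crude extract at 1 mg/mL protein was treated with 10 μM compound for 30 min. Aliquots were heated for 3 min across 48°C-58°C, pooled, and brought to 0.5% NP-40 at 4°C; soluble protein was the supernatant after 21,000xg for 90 min. Soluble protein was quantified by TMTpro 16plex LC-MS/MS with channel sums equalised, and reported as log2 fold change in thermal stability against DMSO controls, with values from duplicates.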
# [2] = compound: CN1CCc2c(c3ccccc3n2Cc2ccc(C(=O)NO)cc2)C1 [Tubastatin A]
# How it was run: as §1
# [3] = compound: CNC(=O)C1=CC=CC=C1NC2=NC(=NC=C2Cl)NC3=C(C=C(C=C3)N4CCOCC4)OC
# How it was run: as §1
# [4] = compound: CNC(=O)c1ccc(Nc2ncc(C(F)(F)F)c(NCc3nccnc3N(C)S(C)(=O)=O)n2)cc1 [defactinib]
# How it was run: as §1
# [5] = compound: CNc1nc(-c2ccc3c(N)n[nH]c3c2)cc(N2C[C@@H](C(=O)NC3CCCCC3)CC[C@H]2C)n1
# How it was run: as §1
# [6] = compound: COC(=O)N[C@@H](C)CNc1nccc(-c2cn(C(C)C)nc2-c2cc(Cl)cc(NS(C)(=O)=O)c2F)n1 [encorafenib]
# How it was run: as §1
# [7] = compound: COC(=O)[C@H](CCSC)NC(=O)C1=C(C=C(C=C1)NC[C@H](CS)N)C2=CC=CC=C2
# How it was run: as §1
# [8] = compound: COc1cc(Nc2ncc3c(n2)-c2ccc(Cl)cc2C(c2c(F)cccc2OC)=NC3)ccc1C(=O)O [alisertib]
# How it was run: as §1
# [9] = compound: COc1cc2nc(-c3cc(F)ccc3O)nc(N[C@@H]3CNC[C@H]3C(C)(C)O)c2cc1OC
# How it was run: as §1
# [10] = compound: COc1cc2ncnc(Nc3ccc(F)c(Cl)c3)c2cc1OCCCN1CCOCC1 [gefitinib]
# How it was run: as §1
# [11] = compound: CS(=O)(=O)CCNCc1ccc(-c2ccc3ncnc(Nc4ccc(OCc5cccc(F)c5)c(Cl)c4)c3c2)o1 [lapatinib]
# How it was run: as §1
# [12] = compound: CS(=O)(=O)N1CCN(Cc2cc3nc(-c4cccc5[nH]ncc45)nc(N4CCOCC4)c3s2)CC1 [pictilisib]
# How it was run: as §1
# [13] = compound: C[C@@H](Oc1cc(-c2cnn(C3CCNCC3)c2)cnc1N)c1c(Cl)ccc(F)c1Cl [crizotinib]
# How it was run: as §1
# [14] = compound: C[C@H](C1=CC=C(C=C1)C(=O)NC2=C3C=CNC3=NC=C2)N
# How it was run: as §1
# [15] = compound: C[C@H](Nc1ncnc2nc[nH]c12)c1cc2cccc(Cl)c2c(=O)n1-c1ccccc1 [duvelisib]
# How it was run: as §1
# [16] = compound: Cc1cc(Nc2cc(CN3CCOCC3)c3nc(C)c(Cc4ccc(Cl)cc4F)n3n2)n[nH]1 [gandotinib]
# How it was run: as §1
# [17] = compound: Cc1cc(Nc2cc(N3CCN(C)CC3)nc(Sc3ccc(NC(=O)C4CC4)cc3)n2)n[nH]1 [tozasertib]
# How it was run: as §1
# [18] = compound: Cc1ccc(-n2nc(C(C)(C)C)cc2NC(=O)Nc2ccc(OCCN3CCOCC3)c3ccccc23)cc1 [doramapimod]
# How it was run: as §1
# [19] = compound: Cc1ccc(NC(=O)c2ccc(CN3CC[C@H](N(C)C)C3)c(C(F)(F)F)c2)cc1Nc1nccc(-c2cncnc2)n1 [bafetinib]
# How it was run: as §1
# [20] = compound: Cc1cccc(CC(=O)N2CCc3c2ccc(-c2cn(C)c4ncnc(N)c24)c3F)n1
# How it was run: as §1
# UniProt Q9NUQ8, sequence (Q9NUQ8 whole entry, looked up): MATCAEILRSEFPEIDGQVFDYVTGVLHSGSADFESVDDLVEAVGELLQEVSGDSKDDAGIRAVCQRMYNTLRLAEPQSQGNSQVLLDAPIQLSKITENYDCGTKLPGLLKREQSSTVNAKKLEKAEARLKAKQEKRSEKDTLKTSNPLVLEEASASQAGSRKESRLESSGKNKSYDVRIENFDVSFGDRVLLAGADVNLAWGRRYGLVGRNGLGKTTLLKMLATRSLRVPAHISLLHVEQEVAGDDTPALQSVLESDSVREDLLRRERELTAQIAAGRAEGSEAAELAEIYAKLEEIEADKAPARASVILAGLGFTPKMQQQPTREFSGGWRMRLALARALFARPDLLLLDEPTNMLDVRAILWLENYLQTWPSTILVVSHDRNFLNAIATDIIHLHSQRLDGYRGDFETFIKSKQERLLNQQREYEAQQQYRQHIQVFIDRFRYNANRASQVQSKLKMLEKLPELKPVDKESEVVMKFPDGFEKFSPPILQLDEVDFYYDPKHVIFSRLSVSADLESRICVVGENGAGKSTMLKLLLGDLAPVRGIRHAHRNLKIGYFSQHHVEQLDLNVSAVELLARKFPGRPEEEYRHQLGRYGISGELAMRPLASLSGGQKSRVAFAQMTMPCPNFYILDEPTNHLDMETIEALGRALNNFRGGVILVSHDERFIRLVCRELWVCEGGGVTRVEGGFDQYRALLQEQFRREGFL
# UniProt P55265, sequence (P55265 whole entry, looked up): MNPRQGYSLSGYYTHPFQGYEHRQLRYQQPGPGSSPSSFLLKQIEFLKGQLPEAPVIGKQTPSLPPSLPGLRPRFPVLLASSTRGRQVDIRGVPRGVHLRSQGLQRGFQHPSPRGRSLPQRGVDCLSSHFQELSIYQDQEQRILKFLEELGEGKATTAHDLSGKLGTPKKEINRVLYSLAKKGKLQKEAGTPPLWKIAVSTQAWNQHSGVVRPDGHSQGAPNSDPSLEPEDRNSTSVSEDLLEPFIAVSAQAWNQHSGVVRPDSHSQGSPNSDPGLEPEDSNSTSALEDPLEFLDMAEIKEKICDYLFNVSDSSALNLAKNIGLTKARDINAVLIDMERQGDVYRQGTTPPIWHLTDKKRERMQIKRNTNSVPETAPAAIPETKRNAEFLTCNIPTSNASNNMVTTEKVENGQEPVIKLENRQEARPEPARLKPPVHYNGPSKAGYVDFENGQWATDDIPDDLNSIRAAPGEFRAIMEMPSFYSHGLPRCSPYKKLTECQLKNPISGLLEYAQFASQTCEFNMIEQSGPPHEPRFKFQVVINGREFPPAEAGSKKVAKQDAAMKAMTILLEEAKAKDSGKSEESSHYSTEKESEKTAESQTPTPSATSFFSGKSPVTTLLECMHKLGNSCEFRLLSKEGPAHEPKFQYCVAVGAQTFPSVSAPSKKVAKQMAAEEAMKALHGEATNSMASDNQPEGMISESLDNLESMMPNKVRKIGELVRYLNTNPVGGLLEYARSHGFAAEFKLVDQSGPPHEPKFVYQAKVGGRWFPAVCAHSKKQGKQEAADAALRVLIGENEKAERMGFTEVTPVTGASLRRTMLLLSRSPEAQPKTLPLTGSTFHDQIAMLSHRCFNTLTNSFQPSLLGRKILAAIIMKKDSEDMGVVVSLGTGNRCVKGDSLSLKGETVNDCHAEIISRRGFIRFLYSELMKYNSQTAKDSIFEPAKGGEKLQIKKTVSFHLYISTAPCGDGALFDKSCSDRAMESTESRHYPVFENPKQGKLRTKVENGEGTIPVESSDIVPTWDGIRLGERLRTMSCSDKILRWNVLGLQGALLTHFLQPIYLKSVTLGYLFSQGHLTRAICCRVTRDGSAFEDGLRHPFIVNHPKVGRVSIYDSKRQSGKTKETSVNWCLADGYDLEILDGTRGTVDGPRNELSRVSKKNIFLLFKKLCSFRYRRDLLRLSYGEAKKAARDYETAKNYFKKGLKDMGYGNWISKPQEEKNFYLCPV
# UniProt Q9BR61, sequence (Q9BR61 whole entry, looked up): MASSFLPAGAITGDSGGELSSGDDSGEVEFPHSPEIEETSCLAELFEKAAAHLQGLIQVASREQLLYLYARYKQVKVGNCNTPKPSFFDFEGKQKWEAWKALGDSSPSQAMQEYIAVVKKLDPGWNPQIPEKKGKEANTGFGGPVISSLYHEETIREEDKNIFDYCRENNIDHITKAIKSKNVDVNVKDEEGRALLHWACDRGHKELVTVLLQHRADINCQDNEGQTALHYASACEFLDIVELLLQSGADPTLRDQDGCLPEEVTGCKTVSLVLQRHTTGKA
# UniProt Q96GS6, sequence (Q96GS6 whole entry, looked up): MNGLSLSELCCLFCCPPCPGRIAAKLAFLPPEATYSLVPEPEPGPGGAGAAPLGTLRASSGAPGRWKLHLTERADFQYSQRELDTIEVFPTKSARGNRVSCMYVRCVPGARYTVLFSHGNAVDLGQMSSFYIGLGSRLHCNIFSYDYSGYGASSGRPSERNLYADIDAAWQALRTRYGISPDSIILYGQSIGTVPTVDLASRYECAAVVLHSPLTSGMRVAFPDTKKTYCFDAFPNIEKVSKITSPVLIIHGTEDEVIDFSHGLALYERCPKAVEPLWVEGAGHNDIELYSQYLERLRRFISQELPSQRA
# UniProt P39687, sequence (P39687 whole entry, looked up): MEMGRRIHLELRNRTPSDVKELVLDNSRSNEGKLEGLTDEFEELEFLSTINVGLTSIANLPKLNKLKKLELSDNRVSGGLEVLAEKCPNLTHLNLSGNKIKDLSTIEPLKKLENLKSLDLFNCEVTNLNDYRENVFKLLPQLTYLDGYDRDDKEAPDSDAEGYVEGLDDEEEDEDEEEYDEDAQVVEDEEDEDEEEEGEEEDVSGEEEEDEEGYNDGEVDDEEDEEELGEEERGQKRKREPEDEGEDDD
# UniProt P05091, sequence (P05091 whole entry, looked up): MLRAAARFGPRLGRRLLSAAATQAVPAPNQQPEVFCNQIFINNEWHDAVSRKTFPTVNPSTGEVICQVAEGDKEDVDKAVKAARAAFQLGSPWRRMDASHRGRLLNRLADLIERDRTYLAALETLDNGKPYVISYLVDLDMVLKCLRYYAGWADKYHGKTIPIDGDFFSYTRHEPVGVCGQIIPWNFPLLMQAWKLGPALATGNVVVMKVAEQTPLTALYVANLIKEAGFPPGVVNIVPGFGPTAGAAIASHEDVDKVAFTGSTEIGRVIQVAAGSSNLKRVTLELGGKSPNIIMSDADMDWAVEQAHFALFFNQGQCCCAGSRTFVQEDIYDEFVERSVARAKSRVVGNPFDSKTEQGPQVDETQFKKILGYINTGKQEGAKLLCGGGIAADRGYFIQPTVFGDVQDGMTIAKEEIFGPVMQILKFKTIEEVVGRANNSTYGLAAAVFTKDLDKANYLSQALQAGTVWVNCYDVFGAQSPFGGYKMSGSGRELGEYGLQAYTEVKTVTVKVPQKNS
# UniProt P42331, sequence (P42331 whole entry, looked up): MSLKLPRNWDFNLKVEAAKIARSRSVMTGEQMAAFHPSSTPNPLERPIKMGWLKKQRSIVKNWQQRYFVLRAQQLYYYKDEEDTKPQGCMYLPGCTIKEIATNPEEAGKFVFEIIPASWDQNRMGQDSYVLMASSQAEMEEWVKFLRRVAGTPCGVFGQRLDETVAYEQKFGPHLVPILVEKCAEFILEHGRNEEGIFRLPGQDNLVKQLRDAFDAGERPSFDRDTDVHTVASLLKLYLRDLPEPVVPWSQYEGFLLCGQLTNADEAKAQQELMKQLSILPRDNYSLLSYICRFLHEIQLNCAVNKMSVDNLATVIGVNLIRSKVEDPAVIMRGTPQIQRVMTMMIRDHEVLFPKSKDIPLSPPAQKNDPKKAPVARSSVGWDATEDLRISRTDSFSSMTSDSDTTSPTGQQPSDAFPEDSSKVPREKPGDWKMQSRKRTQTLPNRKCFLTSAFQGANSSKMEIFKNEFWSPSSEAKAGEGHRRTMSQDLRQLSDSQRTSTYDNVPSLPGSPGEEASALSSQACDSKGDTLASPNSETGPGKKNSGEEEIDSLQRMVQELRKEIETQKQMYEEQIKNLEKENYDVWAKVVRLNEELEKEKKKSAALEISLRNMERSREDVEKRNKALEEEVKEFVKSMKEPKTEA
# UniProt Q8NFV4, sequence (Q8NFV4 whole entry, looked up): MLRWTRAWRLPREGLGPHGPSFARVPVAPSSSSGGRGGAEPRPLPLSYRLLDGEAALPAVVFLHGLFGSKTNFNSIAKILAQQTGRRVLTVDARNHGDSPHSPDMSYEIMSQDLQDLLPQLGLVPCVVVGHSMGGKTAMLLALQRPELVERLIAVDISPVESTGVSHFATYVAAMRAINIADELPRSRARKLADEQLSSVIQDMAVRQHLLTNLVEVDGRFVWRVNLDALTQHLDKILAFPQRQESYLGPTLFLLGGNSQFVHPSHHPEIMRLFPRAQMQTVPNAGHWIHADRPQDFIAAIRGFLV
# UniProt Q9NWB6, sequence (Q9NWB6 whole entry, looked up): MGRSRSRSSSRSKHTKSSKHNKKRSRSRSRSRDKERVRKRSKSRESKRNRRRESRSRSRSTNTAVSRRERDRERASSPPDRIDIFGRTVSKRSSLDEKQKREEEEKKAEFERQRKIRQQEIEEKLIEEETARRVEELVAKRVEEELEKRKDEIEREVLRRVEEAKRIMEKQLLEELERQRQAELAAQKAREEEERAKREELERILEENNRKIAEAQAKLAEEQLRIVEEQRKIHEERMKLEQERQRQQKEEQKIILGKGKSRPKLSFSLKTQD
# UniProt P16219, sequence (P16219 whole entry, looked up): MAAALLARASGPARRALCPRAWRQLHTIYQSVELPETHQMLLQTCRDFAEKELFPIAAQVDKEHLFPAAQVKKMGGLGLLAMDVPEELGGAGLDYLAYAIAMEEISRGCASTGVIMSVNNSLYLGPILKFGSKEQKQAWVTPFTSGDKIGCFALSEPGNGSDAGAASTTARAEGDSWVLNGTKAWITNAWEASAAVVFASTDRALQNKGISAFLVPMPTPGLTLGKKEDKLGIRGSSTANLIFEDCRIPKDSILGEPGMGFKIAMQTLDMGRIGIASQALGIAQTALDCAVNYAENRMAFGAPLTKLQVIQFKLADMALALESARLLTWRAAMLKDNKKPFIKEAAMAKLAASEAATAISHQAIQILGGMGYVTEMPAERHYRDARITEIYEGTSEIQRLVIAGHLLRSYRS
Target,log2 fold change [1],log2 fold change [2],log2 fold change [3],log2 fold change [4],log2 fold change [5],log2 fold change [6],log2 fold change [7],log2 fold change [8],log2 fold change [9],log2 fold change [10],log2 fold change [11],log2 fold change [12],log2 fold change [13],log2 fold change [14],log2 fold change [15],log2 fold change [16],log2 fold change [17],log2 fold change [18],log2 fold change [19],log2 fold change [20]
ADAR isoform 4 (UniProt P55265),-0.004,-0.167,0.012,0.054,-0.001,0.052,-0.041,0.045,0.013,0.02,0.023,-0.135,0,0.01,0.016,-0.038,0.016,0.069,-0.16,0.028
ANP32A (UniProt P39687),-0.039,0.027,-0.006,0.016,-0.056,-0.024,-0.048,0.018,-0.014,-0.007,0.068,-0.001,0,-0.063,-0.003,0.065,0.014,0.096,0.126,0
ABCF3 (UniProt Q9NUQ8),0.013,-0.172,0.029,-0.01,-0.01,-0.031,0.11,0.004,-0.003,-0.006,-0.019,0.006,-0.033,0.02,0.018,-0.075,0.063,0.011,-0.062,0.017
ARMCX3 (UniProt Q9UH62),0.022,-0.061,-0.018,0.017,0.026,-0.006,0.015,0.055,0.042,-0.053,-0.058,0.005,-0.076,0.078,0.064,-0.064,0.005,-0.003,-0.044,0.032
AKR1B1 (UniProt P15121),0.033,0.023,-0.003,-0.01,-0.072,0.019,0.009,0.015,-0.008,-0.016,-0.009,0.006,0.065,-0.102,-0.006,0.037,-0.014,-0.022,0.011,0.006
ALDH2 (UniProt P05091),0.059,-0.006,0.437 (active),-0.03,-0.051,0.006,-0.03,0.037,-0.016,0.014,0,0,-0.02,-0.012,-0.03,0.011,0.023,-0.023,0.017,-0.077
ACIN1 isoform 5 (UniProt Q9UKV3),-0.038,0.039,-0.034,-0.009,0.053,-0.004,-0.01,0.032,-0.003,0.001,0.012,-0.024,0.034,0.022,-0.002,-0.003,0.003,0.01,-0.013,0.002
ABI1 isoform 9 (UniProt Q8IZP0),-0.096,0.053,0.005,-0.038,0.025,0.003,-0.057,-0.02,0.018,-0.015,0.011,-0.048,-0.006,-0.26 (active),0.01,0.13,0.008,-0.015,0.08,0.163
ARHGAP25 isoform 4 (UniProt P42331),-0.032,-0.122,0.04,0.055,0.054,-0.009,0.038,0.012,-0.004,-0.009,0.011,-0.024,-0.053,-0.011,0.008,-0.024,-0.006,-0.005,-0.075,0.081
ABCF2 isoform 2 (UniProt Q9UG63),0.004,-0.169,-0.001,-0.039,0.005,-0.005,0.08,0.014,0.025,-0.02,-0.038,-0.005,-0.011,-0.001,0.021,-0.097,0.057,-0.002,-0.025,-0.024
ARGLU1 (UniProt Q9NWB6),-0.119,0.018,-0.056,-0.049,0.01,0.012,-0.039,-0.006,0.012,0.006,0.038,0.013,0.043,-0.062,-0.023,-0.119,0.045,0.019,-0.014,0.013
ASPH (UniProt Q12797),-0.012,0.018,-0.01,0.023,-0.006,0.018,-0.047,0.042,-0.025,-0.041,-0.035,-0.012,-0.025,0.048,-0.022,-0.04,0.037,0.008,0.029,0.005
ABHD11 (UniProt Q8NFV4),0,0.032,-0.066,0.034,0.087,-0.028,0.173,-0.027,0.022,0.004,0.024,0.033,-0.019,-0.121,0.028,0.853 (active),0.081,-0.034,0.009,0.05
ACBD6 (UniProt Q9BR61),-0.009,-0.15,0.056,-0.005,0.016,-0.003,0.051,-0.006,0.016,-0.022,-0.002,0.01,-0.04,-0.036,0.063,-0.01,-0.051,-0.024,-0.047,0.006
ABHD17A isoform 2 (UniProt Q96GS6),-0.025,0.023,-0.025,-0.009,0.01,-0.009,-0.222,-0.12,0.04,0.044,-0.034,-0.044,0.017,-0.074,0.01,0.139,0.019,0.044,0.019,0.065
ACADS (UniProt P16219),-0.011,-0.003,0.019,-0.011,0.014,-0.034,0.071,-0.003,-0.037,-0.023,-0.004,-0.018,-0.027,-0.026,-0.003,0.016,-0.013,0.008,0.037,0.034

# Reference: the supplement of paper PMC10849652
